Data published in PubChem BioAssay.
“And” between values parts separate entries of the source, which are not always exact repeats. Identical values can stand only once. Results filed as inconclusive are left out. The source made the active and inactive calls.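 Rule for the calls, unless noted: active = at least 20% inhibition of 6-phosphogluconate dehydrogenase activity; inactive = the rest.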

Experiments:
[1] = target: 6-phosphogluconate dehydrogenase, decarboxylating (Homo sapiens) (UniProt P52209); assay: 6PGD enzyme inhibitors, primary screen, biochemical, human, recombinant enzyme, NADPH absorbance (AID 1159550); details: recombinant 6PGD, NADPH absorbance 341 nm; at 10 µM; stronger effect = higher value
Chain of 6-phosphogluconate dehydrogenase, decarboxylating (Homo sapiens) (P52209 whole entry, looked up): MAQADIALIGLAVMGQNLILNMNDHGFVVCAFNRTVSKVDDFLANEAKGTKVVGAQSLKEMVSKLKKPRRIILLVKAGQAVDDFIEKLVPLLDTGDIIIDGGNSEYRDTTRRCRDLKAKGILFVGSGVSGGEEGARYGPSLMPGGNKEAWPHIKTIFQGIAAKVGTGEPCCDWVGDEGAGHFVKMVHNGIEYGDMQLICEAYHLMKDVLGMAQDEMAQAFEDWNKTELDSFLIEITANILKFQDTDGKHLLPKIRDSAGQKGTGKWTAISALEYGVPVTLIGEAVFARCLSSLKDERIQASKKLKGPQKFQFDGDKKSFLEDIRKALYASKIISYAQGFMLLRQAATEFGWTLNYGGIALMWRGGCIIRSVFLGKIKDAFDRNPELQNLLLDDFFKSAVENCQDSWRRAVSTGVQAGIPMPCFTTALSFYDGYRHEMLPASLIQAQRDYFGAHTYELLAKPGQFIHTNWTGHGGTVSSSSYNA

[2] = target: NAD(+) hydrolase SARM1 (Homo sapiens) (UniProt Q6SZW1); assay: SARM1 TIR NADase inhibitors, cell lysate, NAD-Glo luminescence (AID 1508614;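 active = compound whose remaining NAD level is above about 45 nM, limit read from the data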;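 note: higher remaining NAD means stronger inhibition of SARM1 NADase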); details: SAM-TIR HEK293T lysate NADase, at 1 µM, stronger effect = higher value
Chain of NAD(+) hydrolase SARM1 (Homo sapiens) (Q6SZW1 whole entry, looked up, the tested form may be a part): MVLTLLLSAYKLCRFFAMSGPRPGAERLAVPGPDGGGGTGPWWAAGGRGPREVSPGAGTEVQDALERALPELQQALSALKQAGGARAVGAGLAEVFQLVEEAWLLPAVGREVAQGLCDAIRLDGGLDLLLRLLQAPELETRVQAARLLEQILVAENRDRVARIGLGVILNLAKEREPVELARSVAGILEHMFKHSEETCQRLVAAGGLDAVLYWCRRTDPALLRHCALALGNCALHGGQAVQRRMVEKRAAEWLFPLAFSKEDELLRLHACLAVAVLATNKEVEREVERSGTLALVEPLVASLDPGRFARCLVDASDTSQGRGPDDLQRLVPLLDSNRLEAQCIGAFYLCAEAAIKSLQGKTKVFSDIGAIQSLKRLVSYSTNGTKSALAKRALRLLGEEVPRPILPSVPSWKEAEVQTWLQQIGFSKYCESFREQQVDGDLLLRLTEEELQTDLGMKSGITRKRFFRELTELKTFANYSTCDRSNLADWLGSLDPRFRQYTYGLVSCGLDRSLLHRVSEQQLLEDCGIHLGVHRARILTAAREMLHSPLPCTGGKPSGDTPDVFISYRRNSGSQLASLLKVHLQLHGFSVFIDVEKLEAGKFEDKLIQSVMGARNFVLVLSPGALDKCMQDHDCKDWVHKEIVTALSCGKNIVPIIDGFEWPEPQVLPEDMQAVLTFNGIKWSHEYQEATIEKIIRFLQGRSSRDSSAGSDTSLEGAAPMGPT

[3] = target: Mitogen-activated protein kinase 7 (Homo sapiens) (UniProt Q13164); assay: ERK5 transactivation activators in reporter cells, primary screen, cell-based, HTS (AID 1508626;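 active = luciferase signal above three times the same-plate solvent-only control wells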;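 note: luciferase driven by Gal4-ERK5 fusion binding five Gal4 sites before minimal TATA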); details: HeLa Gal4-ERK5 transactivation, 18 h, at 5 µM, stronger effect = higher value
Chain of Mitogen-activated protein kinase 7 (Homo sapiens) (Q13164 whole entry, looked up, the tested form may be a part): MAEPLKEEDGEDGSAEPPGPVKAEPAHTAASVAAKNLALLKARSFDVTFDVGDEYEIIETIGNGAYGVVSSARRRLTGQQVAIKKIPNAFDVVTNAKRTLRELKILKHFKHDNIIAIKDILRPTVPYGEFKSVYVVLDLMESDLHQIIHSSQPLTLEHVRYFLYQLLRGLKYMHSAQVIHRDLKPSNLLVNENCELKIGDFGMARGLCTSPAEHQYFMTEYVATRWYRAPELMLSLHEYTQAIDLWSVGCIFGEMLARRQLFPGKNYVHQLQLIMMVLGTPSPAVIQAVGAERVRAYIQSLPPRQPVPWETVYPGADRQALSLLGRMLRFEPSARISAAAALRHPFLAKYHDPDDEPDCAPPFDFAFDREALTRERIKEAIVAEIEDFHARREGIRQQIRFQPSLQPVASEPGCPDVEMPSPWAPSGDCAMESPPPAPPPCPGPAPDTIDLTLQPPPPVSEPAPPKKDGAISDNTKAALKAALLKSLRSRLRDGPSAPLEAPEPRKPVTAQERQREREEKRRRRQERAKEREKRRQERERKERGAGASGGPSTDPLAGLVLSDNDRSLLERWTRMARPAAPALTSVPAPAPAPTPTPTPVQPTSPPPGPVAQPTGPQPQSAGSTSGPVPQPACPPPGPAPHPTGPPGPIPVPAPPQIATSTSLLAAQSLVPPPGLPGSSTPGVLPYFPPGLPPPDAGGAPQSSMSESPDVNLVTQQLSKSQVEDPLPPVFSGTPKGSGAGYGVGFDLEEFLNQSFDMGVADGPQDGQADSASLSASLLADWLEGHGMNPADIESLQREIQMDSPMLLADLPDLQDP

[4] = target: ATP-dependent translocase ABCB1 (Homo sapiens) (UniProt P08183); assay: MDR1 (ABCB1) efflux transporter inhibition, cell-based (AID 377; in the data active = fluorescence slope change above about 50%); details: MDR1-expressing cells, fluorescent substrate accumulation slope; stronger effect = higher value; concentration not given here
Chain of ATP-dependent translocase ABCB1 (Homo sapiens) (P08183 whole entry, looked up): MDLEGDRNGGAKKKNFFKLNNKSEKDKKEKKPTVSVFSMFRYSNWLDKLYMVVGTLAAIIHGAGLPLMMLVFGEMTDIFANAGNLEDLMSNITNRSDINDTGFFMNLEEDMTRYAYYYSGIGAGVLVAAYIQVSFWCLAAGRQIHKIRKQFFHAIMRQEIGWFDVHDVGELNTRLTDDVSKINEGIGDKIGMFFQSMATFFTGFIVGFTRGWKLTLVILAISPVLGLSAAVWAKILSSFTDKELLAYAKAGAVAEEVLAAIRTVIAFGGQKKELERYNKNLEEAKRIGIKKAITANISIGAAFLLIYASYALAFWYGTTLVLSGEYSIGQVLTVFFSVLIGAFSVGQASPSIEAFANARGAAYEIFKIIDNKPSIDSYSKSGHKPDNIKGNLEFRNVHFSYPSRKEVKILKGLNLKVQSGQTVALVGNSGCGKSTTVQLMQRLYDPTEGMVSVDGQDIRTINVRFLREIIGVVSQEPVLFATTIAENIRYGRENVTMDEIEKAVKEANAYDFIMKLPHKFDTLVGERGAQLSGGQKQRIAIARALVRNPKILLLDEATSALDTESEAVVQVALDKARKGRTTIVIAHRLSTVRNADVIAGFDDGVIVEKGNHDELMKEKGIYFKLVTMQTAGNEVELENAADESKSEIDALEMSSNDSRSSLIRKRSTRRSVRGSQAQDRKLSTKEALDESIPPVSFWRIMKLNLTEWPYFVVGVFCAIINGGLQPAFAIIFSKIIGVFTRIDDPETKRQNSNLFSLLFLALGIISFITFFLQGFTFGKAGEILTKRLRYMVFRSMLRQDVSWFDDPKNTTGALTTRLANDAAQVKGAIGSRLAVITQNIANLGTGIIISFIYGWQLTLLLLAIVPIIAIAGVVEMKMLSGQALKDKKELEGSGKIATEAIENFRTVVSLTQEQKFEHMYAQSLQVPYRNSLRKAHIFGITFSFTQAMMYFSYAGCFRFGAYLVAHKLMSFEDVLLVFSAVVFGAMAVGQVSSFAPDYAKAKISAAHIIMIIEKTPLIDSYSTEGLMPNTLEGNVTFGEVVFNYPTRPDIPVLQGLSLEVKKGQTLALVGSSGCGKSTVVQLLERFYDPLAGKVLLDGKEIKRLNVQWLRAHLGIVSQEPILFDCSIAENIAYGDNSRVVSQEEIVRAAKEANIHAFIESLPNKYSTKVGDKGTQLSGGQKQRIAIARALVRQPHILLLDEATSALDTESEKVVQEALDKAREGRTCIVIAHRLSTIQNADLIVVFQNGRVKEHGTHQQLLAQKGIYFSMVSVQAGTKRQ

[5] = polyglutamine-triggered caspase-3 activation inhibitors, cell-based (AID 1583); details: polyglutamine-induced caspase-3 activation, cell assay; stronger effect = higher value;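 tested at 10 µM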
[6] = suppressors of polyQ aggregation in yeast, 75Q-TubU reporter (AID 1593); details: Yeast 75Q polyglutamine aggregation reporter
[7] = inhibitors of mitochondrial cytochrome c release, biochemical, purified mitochondria (AID 1603); details: stronger effect = lower value;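 note: mouse liver mitochondria challenged with calcium chloride; signal normalized to the plate average as 100%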
[8] = inhibitors of polyQ protein aggregation (AID 1604); details: polyglutamine-induced protein aggregation inhibition assay; stronger effect = higher value; tested at 2.5 µM
[9] = enhancers of glutamate uptake in motor neurons, MN-1 cell line (AID 1612); details: MN-1 motor neuron cells, stronger effect = higher value;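 note: tested at 1 µM final; 0% = mean of DMSO vehicle wells on each plate; positive means more glutamate uptake than control and negative means less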
[10] = reducers of polyQ inclusions in PC12 cells, cell-based, NGF-treated PC12, GFPQ80 (AID 1614); details: PC12 NGF-treated GFP-polyQ80 inclusion reduction;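 note: lower means fewer inclusions and 0 means no inclusions at all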
[11] = suppressors of polyglutamine aggregation in yeast, 75Q-TubH (AID 1616); details: S. cerevisiae 75Q-TubH polyglutamine aggregation suppression; stronger effect = higher value
[12] = hESC survival regulators, cell-based (AID 493140; call rule not given here;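 note: cells exposed to compounds for four days before counting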); details: human embryonic stem cell survival screen; stronger effect = higher value
[13] = liver-stage malaria parasite growth inhibition, primary screen, cell-based, HepG2, luciferase luminescence, HepG2 viability (AID 624349; in the data active = parasite load remaining mostly below about 12%, no sharp cut-off; inactive = mostly above about 10%;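 note: 100% = mean of DMSO negative control wells on the same plate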); details: P. berghei liver stage in HepG2, luciferase luminescence, concentration not given here; parasite load remaining: stronger effect = lower value; viability: measured here: HepG2 viability without parasites
[14] = sensitizers of A549 cells to miR-34 induction, primary screen, imaging, A549 dox-inducible miR-34, nuclei and caspase counts (AID 1347080;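 active = compounds whose cell count with miR-34 switched on is under 0.7 times the count with it off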); details: A549 miR-34 inducible, Hoechst nuclei count, 48 h
[15] = survival rescue of mitochondrial mutant cells in low glucose, primary screen, MELAS cybrids, Rieske KO mouse fibroblasts, CellTiter-Glo (AID 1508586;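 active = mean z-score across replicates of 1.96 or higher in either the MELAS or the Rieske mutant cell line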;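 note: z relative to plate mean and SD of compound and empty wells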)
[16] = stronger effect = lower value, cell number ratio, induced over uninduced
[17] = measured here: relative caspase fold change +Dox/-Dox
[18] = measured here: total cells with miR-34 induction, stronger effect = lower value
[19] = measured here: total cells without miR-34 induction

For `CO[C@H]1C[C@H](O[C@@H]2/C(C)=C/C[C@@H]3C[C@@H](C[C@]4(CC[C@H](C)[C@@H](C5CCCCC5)O4)O3)OC(=O)[C@@H]3C=C(C)/C(=N/O)[C@H]4OC/C(=C\C=C\[C@@H]2C)[C@]43O)O[C@@H](C)[C@@H]1O`, the inhibition [1] was -18% (inactive), the remaining NAD [2] was 23 nM (inactive) and the luciferase signal [3] was 36 AU (inactive).

In the case of `CCc1cn([C@H]2C[C@H](O)[C@@H](CO)O2)c(=O)[nH]c1=O`, the inhibition [1] is reported as -4.52% (inactive), the remaining NAD [2] is reported as 10 nM (inactive) and the luciferase signal [3] is reported as 64 AU (inactive).

In the case of `C[C@@H]1O[C@@H](O[C@H]2[C@H](Oc3cc(O)c4c(c3)O[C@H](c3ccc(O)cc3)CC4=O)O[C@H](CO)[C@@H](O)[C@@H]2O)[C@H](O)[C@H](O)[C@H]1O`, the fluorescence slope change [4] is reported as 21.6% (inactive), the inhibition [5] is reported as -1.5% and the score [6] is reported as 1.92. The cytochrome c release ratio [7] was 1.05, the inhibition of aggregation [8] was 82.5% and the glutamate uptake change [9] was 6.96%. For the same compound, the inclusion score [10] was 2, the aggregation suppression score [11] was 1.02 and the survival [12] was 7.67 (inactive). The parasite load remaining [13] was 153% (inactive) and 66.6% (inactive), the viability [13] was 111% and 77.6% and the inhibition [1] was 4.72% (inactive). The fold change [14, 16] was 0.866 (inactive), the fold change [14, 17] was 1.55 and the cell count [14, 18] was 9380. For the same compound, the cell count [14, 19] was 10800 and the luciferase signal [3] was 60 AU (inactive).

With `CC12CC[C@H](CC1=O)C2(C)C` the parasite load remaining [13] was 74.1% (inactive) and 58.3% (inactive), the viability [13] was 75% and 94.1% and the inhibition [1] was 13.3% (inactive). The fold change [14, 16] was 0.849 (inactive), the fold change [14, 17] was 0.856 and the cell count [14, 18] was 10900. For the same compound, the cell count [14, 19] was 12800.

For `CC(=O)NC(CC(C)C)C(=O)O` (stereo not drawn), the inhibition [1] was 4.75% (inactive) and the remaining NAD [2] was 10 nM (inactive).

In the case of `O=C(O)c1cc(O)c2c(c1)[C@H]([C@H]1c3cc(C(=O)O)cc(O)c3C(=O)c3c(O[C@@H]4O[C@H](CO)[C@@H](O)[C@H](O)[C@H]4O)cccc31)c1cccc(O[C@@H]3O[C@H](CO)[C@@H](O)[C@H](O)[C@H]3O)c1C2=O`, the inhibition [1] is reported as 6.02% (inactive), the remaining NAD [2] is reported as 11 nM (inactive) and the luciferase signal [3] is reported as 76 AU (inactive).

In the case of `O=C(/C=C/c1ccc(O)c(O)c1)O[C@@H]1C[C@](O)(C(=O)O)C[C@@H](O)[C@H]1O`, the fluorescence slope change [4] is reported as 18.7% (inactive), the survival [12] is reported as 22.8 (inactive) and the parasite load remaining [13] is reported as 105% (inactive) and 63.3% (inactive). For the same compound, the viability [13] was 94.7% and 73.7%, the inhibition [1] was -7.84% (inactive) and the fold change [14, 16] was 0.882 (inactive) and 0.998 (inactive). For the same compound, the fold change [14, 17] was 1.35 and 0.827, the cell count [14, 18] was 9710 and 5820 and the cell count [14, 19] was 11000 and 5830. The luciferase signal [3] was 56 AU (inactive).

In the case of `CC[C@@H](C(=O)[C@@H](C)[C@@H](O)[C@H](C)CCc1ccc(C)c(O)c1C(=O)O)[C@H]1O[C@](CC)([C@H]2CC[C@](O)(CC)[C@H](C)O2)C[C@@H]1C`, the parasite load remaining [13] is reported as -0.295% (active), the viability [13] is reported as 110% and the inhibition [1] is reported as -6.18% (inactive). The fold change [14, 16] was 1.02 (inactive), the fold change [14, 17] was 1.03 and the cell count [14, 18] was 2440. The cell count [14, 19] was 2390 and the luciferase signal [3] was 44 AU (inactive).

For `O=C(OC[C@H]1O[C@@H](OC(=O)c2cc(O)c(O)c(OC(=O)c3cc(O)c(O)c(O)c3)c2)[C@H](OC(=O)c2cc(O)c(O)c(OC(=O)c3cc(O)c(O)c(O)c3)c2)[C@@H](OC(=O)c2cc(O)c(O)c(OC(=O)c3cc(O)c(O)c(O)c3)c2)[C@@H]1OC(=O)c1cc(O)c(O)c(OC(=O)c2cc(O)c(O)c(O)c2)c1)c1cc(O)c(O)c(OC(=O)c2cc(O)c(O)c(O)c2)c1`, the inhibition [1] was 12.6% (inactive), the remaining NAD [2] was 10 nM (inactive) and the luciferase signal [3] was 32 AU (inactive).

In the case of `C=C1C[C@]23C[C@@]1(O)CC[C@H]2[C@@]12C=C[C@H](O)[C@@](C)(C(=O)O1)[C@H]2[C@@H]3C(=O)O`, the survival [12] is reported as 1.25 (inactive), the parasite load remaining [13] is reported as 101% (inactive) and the viability [13] is reported as 80.4%. The inhibition [1] was -0.284% (inactive), the fold change [14, 16] was 0.973 (inactive) and the fold change [14, 17] was 0.674. The cell count [14, 18] was 8110, the cell count [14, 19] was 8340 and the luciferase signal [3] was 40 AU (inactive).

With `CC1=CC(=O)C2=C(C)CC[C@@H]3[C@H](OC(=O)[C@H]3C)[C@@H]12` the survival [12] was 21.9 (inactive), the parasite load remaining [13] was 69.2% (inactive) and the viability [13] was 75.3%. The inhibition [1] was -50% (inactive), the fold change [14, 16] was 0.934 (inactive) and the fold change [14, 17] was 0.653. For the same compound, the cell count [14, 18] was 9100, the cell count [14, 19] was 9750 and the luciferase signal [3] was 76 AU (inactive).

In the case of `CC(=O)O[C@H]1C[C@@]2(C)[C@@H](C[C@@H](O)[C@H]3[C@@]4(C)CC[C@@H](O)[C@@H](C)[C@@H]4CC[C@@]32C)/C1=C(\CCC=C(C)C)C(=O)O`, the survival [12] is reported as 5.08 (inactive), the parasite load remaining [13] is reported as 64.8% (inactive) and the viability [13] is reported as 78.6%. The inhibition [1] was 4.42% (inactive), the remaining NAD [2] was 10 nM (inactive) and the luciferase signal [3] was 128 AU (inactive).

With `CC(=O)OCC(=O)[C@@]12OC3(CCCC3)O[C@@H]1C[C@H]1[C@@H]3CCC4=CC(=O)C=C[C@]4(C)[C@@]3(F)[C@@H](O)C[C@@]12C` the inhibition [1] was 2.31% (inactive), the z-score ([15]; MELAS cybrid survival, CellTiter-Glo 48 h, stronger effect = higher value) was 0.316 (inactive) and the z-score ([15]; Rieske KO mouse fibroblast survival, CellTiter-Glo 72 h) was 0.335. The remaining NAD [2] was 10 nM (inactive) and the luciferase signal [3] was 44 AU (inactive).

With `C[C@@H]1O[C@@H](Oc2c(-c3ccc(O)c(O)c3)oc3cc(O)cc(O)c3c2=O)[C@H](O)[C@H](O)[C@H]1O` the inhibition [1] was -14.2% (inactive) and the luciferase signal [3] was 52 AU (inactive).

For `CCCCCC(=O)O[C@]1(C(C)=O)CC[C@H]2[C@@H]3CCC4=CC(=O)CC[C@]4(C)[C@H]3CC[C@@]21C`, the inhibition [1] was -2.17% (inactive), the remaining NAD [2] was 10 nM (inactive) and the luciferase signal [3] was 44 AU (inactive).

In the case of `C=C(C)[C@@H]1CC[C@]2(CO)CC[C@]3(C)[C@H](CC[C@@H]4[C@@]5(C)CC[C@H](O)C(C)(C)[C@@H]5CC[C@]43C)[C@@H]12`, the parasite load remaining [13] is reported as 104% (inactive), the viability [13] is reported as 78.6% and the inhibition [1] is reported as 1.58% (inactive). For the same compound, the fold change [14, 16] was 0.941 (inactive), the fold change [14, 17] was 0.65 and the cell count [14, 18] was 8530. For the same compound, the cell count [14, 19] was 9060 and the luciferase signal [3] was 44 AU (inactive).

For `CC(=O)N[C@@H](CC(=O)O)C(=O)O`, the parasite load remaining [13] was 117% (inactive), the viability [13] was 106% and the inhibition [1] was 3.38% (inactive). For the same compound, the fold change [14, 16] was 0.841 (inactive), the fold change [14, 17] was 1.57 and the cell count [14, 18] was 8620. The cell count [14, 19] was 10300.

In the case of `NC[C@H]1O[C@H](O[C@H]2[C@H](O[C@@H]3O[C@H](CO)[C@@H](O)[C@H]3O)[C@@H](O)[C@H](N)C[C@@H]2N)[C@H](N)[C@@H](O)[C@@H]1O`, the inhibition [1] is reported as -2.01% (inactive), the remaining NAD [2] is reported as 10 nM (inactive) and the luciferase signal [3] is reported as 40 AU (inactive).

In the case of `C[C@H]1[C@H]2CC[C@H]3[C@@H]4CC=C5C[C@@H](N(C)C)CC[C@]5(C)[C@H]4CC[C@]23CN1C`, the fluorescence slope change [4] is reported as 56.7% (active), the survival [12] is reported as 4.83 (inactive) and the parasite load remaining [13] is reported as 168% (inactive) and 68.7% (inactive). The viability [13] was 102% and 76.1%, the inhibition [1] was 13.8% (inactive) and the fold change [14, 16] was 0.82 (inactive). It also gave a fold change [14, 17] of 1.54, a cell count [14, 18] of 8300 and a cell count [14, 19] of 10100. The luciferase signal [3] was 40 AU (inactive).
